Calls of active or inactive are those of the source. The calls were made as follows: active = hit-call score of the fitted dose curve at least 0.9, where 1 is the maximum; inactive = score below 0.9.
Assay: ATG_Ets_CIS: Attagene CIS-FACTORIAL HepG2 Assay for human Erythroblast Transformation Specific (ETS) (AID 2282941)
Conditions: HepG2 ETS cis-reporter transcription, actives raise or lower the signal
Experimental: ATG_CIS is a cell-based, multiplexed-readout assay that uses HepG2, a human liver cell line, with measurements taken at 24 hours after chemical dosing in a 24-well plate.ATG_Ets_CIS is one of 52 assay component(s) measured or calculated from the ATG_CIS assay. It is designed to make measurements of mRNA induction, a form of inducible reporter, as detected with fluorescence intensity signals by Reverse transcription polymerase chain reaction (RT-PCR) and Capillary electrophoresis technology.Data from the assay component ATG_Ets_CIS was analyzed into 1 assay endpoint. This assay endpoint, ATG_Ets_CIS, was analyzed with bidirectional fitting relative to DMSO as the negative control and baseline of activity. Using a type of inducible reporter, measures of mRNA for gain or loss-of-signal activity can be used to understand the reporter gene at the transcription factor-level as they relate to the gene ETS1. Furthermore, this assay endpoint can be referred to as a primary readout, because this assay has produced multiple assay endpoints where this one serves a reporter gene function. To generalize the intended target to other relatable targets, this assay endpoint is annotated to the dna binding intended target family, where the subfamily is winged helix-turn-helix.
Human liver HepG2 cells are transiently transfected with multiple reporter transcription units (MRTUs) in 6-well plates using FuGene 6 reagent (Roche; 3 ml FuGene/1 mg DNA). The MRTU constructs are regulated by a cis-regulating element (promoter). […] A major difference between the CIS and TRANS system is that in CIS activities of endogenous TFs are measured, whereas the TRANS assay evaluates changes in activities of exogenous, chimeric NR-Gal4 proteins. […] At the end of 24 hour incubation, total RNA was isolated using TriZol reagent (Invitrogen). The isolated RNA is then reverse-transcribed using oligo(dT) primer and Mo-MLV reverse transcriptase (Invitrogen) with DNAse I (Ambion) treatment for 30 min. The one-tenth of the produced cDNA was amplified by PCR using Taq DNA polymerase (Invitrogen) and two reporter sequence-specific primers. The PCR products were fluorescently labeled by primer extension with 6-arboxyfluorescein (6-FAM) 5'-labeled reporter sequence-specific primer (2 min at 95 C, 20 s at 68 C and 10 min at 72 C) and these products were digested with 5U of HpaI (New England Biolabs) for 2h at 37 C. The fragments were purified using Qiaquick PCR columns (Qiagen), analyzed on an ABI 3130xL genetic analyzer (Applied Biosystems) with peak positions identified by using a set of X-rhodamine (ROX)-labeled MapMarker1000 molecular weight standards (BioVentures). The raw capillary electrophoresis data was processed using Attagraph software (Attagene).

Structure (SMILES) | outcome | AC50
CC(=O)OCC(=O)[C@@]12N=C(C)O[C@@H]1C[C@H]1[C@@H]3CCC4=CC(=O)C=C[C@]4(C)[C@H]3[C@@H](O)C[C@@]12C | inactive | 
Cc1ccc2oc(=O)ccc2c1 | inactive | 
N#CCc1ccc(Cl)cc1Cl | inactive | 
O=C1CCCCCCCCCCC(=O)OCCO1 | inactive | 
O=S1(=O)OC(c2ccc(O)cc2)(c2ccc(O)cc2)c2ccccc21 | inactive | 
CCOC(=O)c1ccccc1C(=C1C=C(Br)C(=O)C(Br)=C1)c1cc(Br)c(O)c(Br)c1 | inactive | 
COCC(C)N (stereo not given) | inactive | 
CCCCCCCCCCCCCOP(=O)(O)O | inactive | 
O=C(C=Cc1ccccc1)OCc1ccccc1 | inactive | 
C=C1[C@H]2CC[C@@H]3[C@H]2C(C)(C)CCC[C@]13C | inactive | 
CCCCCc1ccc(Cl)cc1 | inactive | 
CCc1ccc2c(c1)C(=O)c1ccccc1C2=O | inactive | 
C=C(C)CCO | inactive | 
[Cl][Nd]([Cl])[Cl] | inactive | 
C=C(C)C(=O)OCCOc1ccccc1 | inactive | 
CCOC(=O)Cc1cccc2ccccc12 | inactive | 
Cc1cccc(C(=O)O)c1 | inactive | 
CC(=O)c1ccc[nH]1 | inactive | 
Clc1nc2ccccc2s1 | inactive | 
C=CC(C)(CCC=C(C)C)OC(=O)CC(C)C (stereo not given) | inactive | 

Structure (SMILES) | outcome | AC50
CCOCC(=O)O | inactive | 
O=C(O)CCCCCCCCCC(=O)O | inactive | 
O=C1CCCCCN1SSN1CCCCCC1=O | inactive | 
OCCc1ccncc1 | inactive | 
O=C(Nc1ccccc1)c1ccccc1O |  | 100 µM (active)
CCCCCCOC(=O)C(C)CC (stereo not given) | inactive | 
CCOC(=O)[C@H](C)O | inactive | 
C=CC(=O)OCC(Br)CBr (stereo not given) | inactive | 
C=CC(=O)OCCOC(=O)C=C |  | 27.2 µM (active)
CCCCC(CC)COC(=O)c1ccccc1O (stereo not given) | inactive | 
CC(C)=CCC[C@H](C)CCO | inactive | 
NC(=O)c1ccccc1O | inactive | 
O=C(O)CC(C(=O)O)C(CC(=O)O)C(=O)O (stereo not given) | inactive | 
CCCCC/C=C\C/C=C\CCCCCCCC(=O)OC | inactive | 
C=CC(=O)NC(C)(C)CS(=O)(=O)O | inactive | 
Cc1cccc(OCCOc2cccc(C)c2)c1 | inactive | 
Nc1ccc(N)c(Cl)c1 | inactive | 
O=C1Nc2ccccc2C1(c1ccc(O)cc1)c1ccc(O)cc1 |  | 48.8 µM (active)
CC=CC(F)(F)C(F)(F)C(F)(F)F | inactive | 
COCCCOCCCOC | inactive | 
